Results on 20 compounds are retold here after PubChem BioAssay.

The structures appear in SMILES notation. Unmarked numbers belong to inactive results. For some of these results: Entries with a potency or affinity are not part of this list. Calls of active or inactive are those of the source. Unless noted, no rule for the calls is given here.

Experiment [1] in a line: antimalarial activity against Dd2 strain (AID 2302;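 active = growth inhibition above 50% at the single 2 µM test dose, taken to imply half-maximal potency below 2 µM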;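 also: 0% = DMSO untreated growth and 100% = chloroquine plus artemisinin killed control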). The conditions noted are these: P. falciparum Dd2 in RBCs, LDH growth readout, 72 h; at 2 µM; hits give high values.
Experiment [2] in a line: human hepatoma cell viability loss – ATP luminescence, cytotoxicity control for P. falciparum antimalarial project, primary screen (AID 2303;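 active = inhibition above 50%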;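 also: 0% = DMSO wells and 100% = digitonin-killed cells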). The following applies: HepG2 viability, 24-48 h, at 10 µM, hits give high values.
In experiment [3] the target is L-lactate dehydrogenase (Plasmodium falciparum (isolate CDC / Honduras)) (UniProt Q27743). Put plainly: PfLDH activity inhibition – cell lysate, 3D7 strain, counter-screen for P. falciparum growth inhibition project (AID 2304).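 Also: 0% = vehicle and 100% = reference inhibitor.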 The conditions noted are these: P. falciparum 3D7 crude extract, LDH APAD/NBT absorbance; at 2 µM; hits give high values. For orientation: Counterscreens check selectivity or assay interference.
L-lactate dehydrogenase (Plasmodium falciparum (isolate CDC / Honduras)), sequence (Q27743 whole entry, looked up): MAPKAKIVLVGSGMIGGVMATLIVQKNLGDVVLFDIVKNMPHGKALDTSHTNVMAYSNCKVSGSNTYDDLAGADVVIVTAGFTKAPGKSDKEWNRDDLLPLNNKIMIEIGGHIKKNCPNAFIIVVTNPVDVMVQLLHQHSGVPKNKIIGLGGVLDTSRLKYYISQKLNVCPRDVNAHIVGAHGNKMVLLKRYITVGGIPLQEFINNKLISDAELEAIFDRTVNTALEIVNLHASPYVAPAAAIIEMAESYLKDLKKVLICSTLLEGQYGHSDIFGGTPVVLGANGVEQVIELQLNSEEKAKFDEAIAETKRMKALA

Experiment [4] is described as follows: inhibition of 3D7 malaria parasite growth – strain 3D7 (AID 2306).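 Also: 0% = DMSO wells and 100% = chloroquine plus artemisinin control wells.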 The following applies: P. falciparum 3D7 erythrocytic growth, LDH absorbance, 72 h; at 2 µM; hits give high values.
For experiment [5], the target named is Calcium-dependent protein kinase 1 (Plasmodium falciparum (isolate 3D7)) (UniProt P62344). Put plainly: PfCDPK1 kinase inhibitors, biochemical, TCAMS library (AID 1159585; cut-off not given, nearly all actives have IC50 up to about 0.98 µM;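 also: inhibitors leave more ATP so luminescence rises with inhibition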). The conditions noted are these: recombinant PfCDPK1, Kinase-Glo ATP depletion luminescence. A general note: Kinase-Glo reads ATP consumption through a luciferase reaction.
Calcium-dependent protein kinase 1 (Plasmodium falciparum (isolate 3D7)), sequence (P62344 whole entry, looked up): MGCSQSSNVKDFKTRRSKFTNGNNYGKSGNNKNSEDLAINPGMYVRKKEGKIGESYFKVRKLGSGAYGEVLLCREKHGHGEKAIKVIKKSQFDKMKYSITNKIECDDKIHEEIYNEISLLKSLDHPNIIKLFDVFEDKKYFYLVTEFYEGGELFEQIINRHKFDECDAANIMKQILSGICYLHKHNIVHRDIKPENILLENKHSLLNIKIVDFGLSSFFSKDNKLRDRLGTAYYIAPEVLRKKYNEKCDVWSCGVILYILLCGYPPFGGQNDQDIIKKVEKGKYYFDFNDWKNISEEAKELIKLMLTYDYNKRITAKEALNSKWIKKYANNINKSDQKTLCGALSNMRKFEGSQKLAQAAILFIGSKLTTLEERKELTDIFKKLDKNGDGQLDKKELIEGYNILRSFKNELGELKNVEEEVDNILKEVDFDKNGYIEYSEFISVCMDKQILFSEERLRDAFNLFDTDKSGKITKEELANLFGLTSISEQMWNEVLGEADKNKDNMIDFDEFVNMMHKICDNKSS
The target in experiment [6] is Plasmodium falciparum protein kinase 6 (PK6, PF3D7_1337100) (UniProt Q8IDW1). Put plainly: PfPK6 kinase inhibitors, biochemical, TCAMS library (AID 1159586). The following applies: recombinant PfPK6, Kinase-Glo ATP depletion luminescence.
Plasmodium falciparum protein kinase 6 (PK6, PF3D7_1337100), sequence (Q8IDW1 1-305): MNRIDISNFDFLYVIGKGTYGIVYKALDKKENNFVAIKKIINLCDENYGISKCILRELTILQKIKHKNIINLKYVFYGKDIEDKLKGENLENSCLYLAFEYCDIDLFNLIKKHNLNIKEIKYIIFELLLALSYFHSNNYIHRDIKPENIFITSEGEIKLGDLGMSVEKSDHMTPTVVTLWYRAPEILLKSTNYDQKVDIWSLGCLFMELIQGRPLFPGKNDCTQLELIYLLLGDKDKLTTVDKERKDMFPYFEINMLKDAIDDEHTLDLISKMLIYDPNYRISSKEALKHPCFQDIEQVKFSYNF
The target of experiment [7] is Protein kinase 7 (PK7), Plasmodium falciparum 3D7 (PF3D7_0213400) (UniProt Q7YTF7). As to the kind of experiment: inhibition of Plasmodium PK7 catalytic activity – biochemical, TCAMS antimalarial set, Kinase-Glo luminescence (AID 1159587). The following applies: recombinant PfPK7, Kinase-Glo ATP depletion luminescence.
Protein kinase 7 (PK7), Plasmodium falciparum 3D7 (PF3D7_0213400), sequence (Q7YTF7 1-343): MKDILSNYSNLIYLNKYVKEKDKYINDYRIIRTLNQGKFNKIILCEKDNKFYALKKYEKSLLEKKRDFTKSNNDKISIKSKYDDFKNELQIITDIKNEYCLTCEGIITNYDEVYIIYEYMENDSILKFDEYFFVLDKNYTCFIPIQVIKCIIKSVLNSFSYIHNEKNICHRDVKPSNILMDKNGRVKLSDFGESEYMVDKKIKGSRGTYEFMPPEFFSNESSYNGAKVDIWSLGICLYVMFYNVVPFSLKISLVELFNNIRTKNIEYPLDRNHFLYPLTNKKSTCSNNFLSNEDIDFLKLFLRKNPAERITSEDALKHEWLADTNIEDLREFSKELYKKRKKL
Experiment [8] addresses Calcium-dependent protein kinase 4 (Plasmodium falciparum (isolate 3D7)) (UniProt Q8IBS5). As to the kind of experiment: PfCDPK4 kinase inhibitors, biochemical, TCAMS library (AID 1159588; cut-off not given, nearly all actives have IC50 up to about 0.91 µM). The conditions noted are these: recombinant PfCDPK4, Kinase-Glo ATP depletion luminescence.

Calcium-dependent protein kinase 4 (Plasmodium falciparum (isolate 3D7)), sequence (Q8IBS5 whole entry, looked up): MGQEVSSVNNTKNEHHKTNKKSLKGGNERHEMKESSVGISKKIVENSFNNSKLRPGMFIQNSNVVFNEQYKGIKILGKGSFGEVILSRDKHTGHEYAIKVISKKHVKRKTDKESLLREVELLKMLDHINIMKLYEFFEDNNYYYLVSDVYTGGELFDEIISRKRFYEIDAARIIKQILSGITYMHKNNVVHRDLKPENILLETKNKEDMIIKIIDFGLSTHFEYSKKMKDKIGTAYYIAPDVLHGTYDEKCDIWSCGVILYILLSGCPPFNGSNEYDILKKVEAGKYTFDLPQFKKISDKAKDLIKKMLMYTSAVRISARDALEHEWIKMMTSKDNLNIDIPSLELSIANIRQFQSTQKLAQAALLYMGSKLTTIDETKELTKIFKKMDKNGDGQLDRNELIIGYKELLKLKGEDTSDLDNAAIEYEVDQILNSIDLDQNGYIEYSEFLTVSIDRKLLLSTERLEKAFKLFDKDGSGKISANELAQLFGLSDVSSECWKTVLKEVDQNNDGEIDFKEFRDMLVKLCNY

`COc1ccc(C2CCN(CCCCNC(=O)c3ccc(NC(=O)c4ccc(Cl)cc4)cc3)CC2)c(OC)c1`: the growth inhibition in experiment [1] is 95% (active); in experiment [4], 101% (active). The inhibition in experiment [2] was 32%; in experiment [3], 0%. In addition, the outcome in experiment [5], in experiment [6], in experiment [7] and in experiment [8] was inactive.
With `Cc1cc(NN=Cc2cccc(F)c2)c2ccc(F)cc2n1`, the growth inhibition is 99% (active) in experiment [1] and 101% (active) in experiment [4]. In addition, the inhibition was 2% in experiment [2] and -2% in experiment [3]. Further, the outcome in experiment [5], in experiment [6], in experiment [7] and in experiment [8] was inactive.
Take `CN1CCN(Cc2ccc(-c3ccc4c(Nc5ccc(F)cc5Cl)ccnc4c3)o2)CC1`: the growth inhibition in experiment [1] and in experiment [4] was 100% (active) in each case. Moreover, the inhibition in experiment [2] is 8%; in experiment [3], -3%. In addition, the outcome in experiment [5], in experiment [6], in experiment [7] and in experiment [8] was inactive.
Turning to `CC1(C)N=C(N)N=C(N)N1c1cc(Cl)c(Cl)c(Cl)c1`, the values for the growth inhibition in experiment [1] and in experiment [4] were 31% and 93% (active), respectively. Besides, the inhibition in experiment [2] was 68% (active); in experiment [3] it was -7%. The result in experiment [5], in experiment [6], in experiment [7] and in experiment [8] was inactive.
As for `CC(C)C(=O)NC(Nc1ccc([N+](=O)[O-])cc1)C(Cl)(Cl)Cl` (stereo not given), the results for the growth inhibition in experiment [1] and in experiment [4] were 84% (active) and 97% (active), respectively. Further, the inhibition in experiment [2] was 7%; in experiment [3] it was -6%. Moreover, the outcome in experiment [5], in experiment [6], in experiment [7] and in experiment [8] was inactive.
For the compound `Cc1cc(N2CCC(NS(=O)(=O)c3ccc(F)cc3)CC2)nc(Nc2cccc(C#N)c2)n1`, the growth inhibition was 65% (active) in experiment [1] and 97% (active) in experiment [4]. The inhibition was 20% in experiment [2] and -4% in experiment [3]. Also, the result in experiment [5], in experiment [6], in experiment [7] and in experiment [8] was inactive.
As for `COc1cc(Nc2nccc(N3CCC(NC(=O)c4cccc(C#N)c4)C3)n2)cc(OC)c1OC` (stereo not given), the growth inhibition in experiment [1] was 76% (active); in experiment [4], 91% (active). Further, the inhibition in experiment [2] was 13%; in experiment [3] it was -8%. Besides, the outcome in experiment [5], in experiment [6], in experiment [7] and in experiment [8] was inactive.
Take `Cc1cc(F)ccc1C1CCN(CCCCNC(=O)c2ccc(NC(=O)c3ccc(Cl)cc3)cc2)CC1`: the growth inhibition in experiment [1] was 79% (active); in experiment [4], 101% (active). Further, the inhibition in experiment [2] is 19%; in experiment [3], 0%. For the same compound, the result in experiment [5], in experiment [6], in experiment [7] and in experiment [8] was inactive.
`COc1ccc(NC(=O)C2c3ccccc3C(=O)N(C3CCCC3)C2c2cccs2)cc1OC` (stereo not given): the growth inhibition is 96% (active) in experiment [1] and 90% (active) in experiment [4]. Moreover, the inhibition in experiment [2] is -5%; in experiment [3], -2%. The outcome in experiment [5], in experiment [6], in experiment [7] and in experiment [8] was inactive.
Take `COc1ccc(-c2cccc(NC(=O)c3ccc(Cl)cc3)c2)cc1CN1CCC(O)CC1`: the growth inhibition is 43% in experiment [1] and 100% (active) in experiment [4]. The inhibition was 51% (active) in experiment [2] and 3% in experiment [3]. In addition, the result in experiment [5], in experiment [6], in experiment [7] and in experiment [8] was inactive.
As to `Cc1cccc2[nH]c(-c3cccc(-c4cccc(NC(=O)CC5NC(=O)c6ccccc65)c4)c3)nc12` (stereo not given), the growth inhibition is 49% in experiment [1] and 92% (active) in experiment [4]. Besides, the inhibition in experiment [2] is 8%; in experiment [3], -1%. Also, the result in experiment [5], in experiment [6], in experiment [7] and in experiment [8] was inactive.
For `O=C(NCc1ccc(C(=O)NCc2cccc3ccccc23)cc1)c1ccc(O)c(-c2ccc(Cl)c(Cl)c2)c1`, the growth inhibition in experiment [1] was 31%; in experiment [4], 100% (active). Further, the inhibition in experiment [2] was -10%; in experiment [3] it was -2%. Also, the result in experiment [5], in experiment [6], in experiment [7] and in experiment [8] was inactive.
With `Cc1nn(-c2ccccc2)c2nc(-c3ccccc3)cc(C(=O)N3CCOCC3)c12`, the growth inhibition in experiment [1] is 67% (active); in experiment [4], 93% (active). In addition, the inhibition in experiment [2] and in experiment [3] was 6% in each case. In addition, the result in experiment [5], in experiment [6], in experiment [7] and in experiment [8] was inactive.
For `CCc1cn2c3c(cc(C(=O)N[C@@H](Cc4ccccc4)[C@H](O)CNC4CCCC4)cc13)N(C)S(=O)(=O)CC2`, the growth inhibition was 99% (active) in experiment [1] and 100% (active) in experiment [4]. For the same compound, the inhibition is 6% in experiment [2] and -8% in experiment [3]. In addition, the result in experiment [5], in experiment [6], in experiment [7] and in experiment [8] was inactive.
In the case of `COc1ccc(NC(=O)Nc2ccc(-c3ccccc3)cc2Cl)cc1N1CCN(C)CC1`, the growth inhibition in experiment [1] is 30%; in experiment [4] it was 90% (active). The inhibition is 40% in experiment [2] and 0% in experiment [3]. In addition, the result in experiment [5], in experiment [6], in experiment [7] and in experiment [8] was inactive.
`Cc1cc(N(C)C)nc(Nc2ccc(NC(=O)c3ccc(Br)o3)cc2)n1`: the growth inhibition was 57% (active) in experiment [1] and 101% (active) in experiment [4]. Also, the inhibition in experiment [2] was 1%; in experiment [3], -2%. The outcome in experiment [5], in experiment [6], in experiment [7] and in experiment [8] was inactive.
As for `COc1ccc(NC(=O)c2ccc(Br)c(C)c2)cc1N1CCN(CCCCc2ccccc2)CC1`, the growth inhibition in experiment [1] was 17%; in experiment [4] it was 88% (active). In addition, the figures for the inhibition in experiment [2] and in experiment [3] were 29% and -1%, respectively. Moreover, the result in experiment [5], in experiment [6], in experiment [7] and in experiment [8] was inactive.
In the case of `N#Cc1ccc2c(c1)CN(C1CCC(NC(=O)/C=C/c3cc(C(F)(F)F)cc(C(F)(F)F)c3)CC1)CCC2` (stereo not given), the figures for the growth inhibition in experiment [1] and in experiment [4] were 4% and 95% (active), respectively. Besides, the figures for the inhibition in experiment [2] and in experiment [3] were 34% and -4%, respectively. The result in experiment [5], in experiment [6], in experiment [7] and in experiment [8] was inactive.
As to `CCCc1ccc(-c2csc(NC(=O)c3ccc([N+](=O)[O-])o3)n2)cc1`, the growth inhibition in experiment [1] was 13%; in experiment [4] it was 85% (active). For the same compound, the figures for the inhibition in experiment [2] and in experiment [3] were 72% (active) and 4%, respectively. For the same compound, the outcome in experiment [5], in experiment [6], in experiment [7] and in experiment [8] was inactive.
For the compound `COc1ccc(NC(=O)[C@H](CC(C)C)Nc2ccnc(Nc3ccccc3)n2)cc1`, the growth inhibition in experiment [1] is 32%; in experiment [4], 92% (active). For the same compound, the inhibition was -7% in experiment [2] and 3% in experiment [3]. The outcome in experiment [5], in experiment [6], in experiment [7] and in experiment [8] was inactive.

A word on the inhibition: it is the drop in the measured response relative to a control, in per cent.
